Screening results (PubChem BioAssay)
Shiga toxin inh: inhibitors of Shiga toxin in Vero cells; Vero cells, Shiga toxin protein synthesis inhibition reporter; inhibition, % at 38.7 µM; hit rate 9.2% among 290,000; AID 2315; in the data active = inhibition mostly above about 28%, no sharp cut-off; inactive = mostly below about 43%; note: 0% is about no effect
Cycloheximide cs: affects cycloheximide protein synthesis inhibition readout, counter-screen; AID 2314; max response, %; hit rate 12% among 300,000; cell reporter, cycloheximide protein synthesis inhibition counterscreen; in the data active = max response mostly above about 13%, no sharp cut-off; inactive = mostly below about 14%; note: read at 38.3 µM for the half of the compounds with a filed dose; 0% is about no effect
RE007 growth inh: less growth of the S. pombe RE007 Vpr strain. S. pombe RE007 Vpr strain, BacTiter-Glo ATP luminescence, 24 h. Potency, µM (titrated, usually from 92.2 µM), for inactives: top-dose activity change, negative = less growth, usual class: inhibitors. hit rate 0.21% among 360,000; active = well fitted falling curve with a large enough effect; inconclusive = small, poorly fitted or top-dose-only effect; inactive = no such curve, though single readings can be large or run the other way; note: potency is the fitted concentration of half-maximal effect; % is set by controls: 0 for no effect and ±100 for the full control effect; nearly all actives have a fitted effect of over 50% in size
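Fission yeast strain RE007, carrying one chromosomally integrated HIV-1 vpr copy, was seeded at OD 0.01 in PMG+AL medium with 23 nL pinned compound. After 24 h at 30 °C and 99% humidity, viability was read by BacTiter-Glo luminescence.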
TbPYK inhibitor: T. brucei pyruvate kinase inhibition. Potency, µM (series often up to 76.8 µM), for inactives: at the highest dose activity, negative = inhibition, most hits filed as inhibitors. hit rate 0.12% among 410,000. TbPYK enzyme, Kinase-Glo Plus ATP luminescence, 45 min; note: potency is the fitted concentration of half-maximal effect; % is set by controls: 0 for no effect and ±100 for the full control effect; nearly all actives have a fitted effect of over 50% in size
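T. brucei PYK with substrate was exposed to pin-transferred compounds across a concentration series, then started with 130 uM ADP (final). After 45 min at room temperature, Kinase-Glo Plus luminescence was read, normalized and curve-fitted.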
LmPK inhibitor: LmPK (Leishmania mexicana) enzyme inhibition; Q27686; purified LmPK, Kinase-Glo ATP luminescence, 1 h; Potency, µM (titrated, usually from 57.5 µM), for inactives: at the highest dose activity change, negative = inhibition, hits mostly inhibitors; hit rate 0.37% among 290,000; note: potency is the fitted concentration of half-maximal effect; % is set by controls: 0 for no effect and ±100 for the full control effect
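Purified LmPK (0.1 nM) with 0.5 mM PEP and 0.1 mM ADP in imidazole buffer pH 7.2 with MgCl2/KCl, 1 h at room temperature. ATP formed was read by luciferase luminescence and normalized to no-enzyme and uninhibited controls.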
FBPA Giardia inh: Giardia lamblia aldolase inhibition. hit rate 0.71% among 290,000. purified Giardia FBPA. Potency, µM (highest dose often 59.6 µM), without a hit: at the highest dose activity, negative = inhibition, hits mostly inhibitors. A8B2U2; note: potency is the fitted concentration of half-maximal effect; % is set by controls: 0 for no effect and ±100 for the full control effect; nearly all actives have a fitted effect of over 55% in size
Target sequence (A8B2U2 whole entry, looked up): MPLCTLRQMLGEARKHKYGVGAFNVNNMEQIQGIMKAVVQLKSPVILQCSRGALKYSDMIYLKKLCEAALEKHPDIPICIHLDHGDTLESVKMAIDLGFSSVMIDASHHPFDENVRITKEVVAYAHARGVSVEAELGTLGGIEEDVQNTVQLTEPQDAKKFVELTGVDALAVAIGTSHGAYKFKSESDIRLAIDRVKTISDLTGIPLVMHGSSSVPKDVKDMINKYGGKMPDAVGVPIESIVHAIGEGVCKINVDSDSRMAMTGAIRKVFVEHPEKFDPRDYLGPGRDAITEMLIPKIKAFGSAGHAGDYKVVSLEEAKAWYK
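Giardia FBPA (40 nM reagent) was preincubated 10 min at RT with compound (up to 57.5 uM final), then substrate plus GAPDH/TPI/NAD/arsenate coupling system with diaphorase/resazurin was added; resorufin fluorescence (525/598 nm) was read after 20 min.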
An asterisk follows results filed as active; u = inconclusive; x = not tested or not shown; [ ] = dose if it differs, or a comment. Shown is part of a subset that was picked to be rich in hits. Unless noted, calls come from the whole dose curve; as a rule, active = well fitted curve in the direction sought with a large enough effect; inconclusive = small, poorly fitted or top-dose-only effect, or another doubt; inactive = no such curve, though single readings can be large; an effect the other way counts as inactive or inconclusive.

SMILES	Shiga toxin inh	Cycloheximide cs	RE007 growth inh	TbPYK inhibitor	LmPK inhibitor	FBPA Giardia inh
Cc1ccc2nc(/C=C/c3cccc(F)c3)ccc2c1	89.8*	64.9*	-12.5%	-2.6%	-6.1%	-8.4%
Cc1ccc(N(Cc2cccs2)C(=O)c2ccco2)cc1	x	x	x	2.9%	x	x
CCOC(=O)c1ccc(N2C(=O)CC(N3CCC(C#N)(c4ccccc4)CC3)C2=O)cc1 (centres undefined)	-13.9	-3.5	22.4µM*	-6.1%	5.9%	-1.6%
c1ccc2c(CN3CCCCC3)c[nH]c2c1	-3.6	3.5	-12.5%	3.2%	0.1%	1.6%
CC(=O)N/N=C(\C)c1cccc(NC(=O)c2cccs2)c1	-1.7	1.4	-6.7%	3.5%	1.9%	-1.6%
O=C(Nc1ccc(-c2nc3ccccc3s2)c(O)c1)C1=COCCO1	73.1*	131.3*	-15.3%	9.8%	-1.9%	1.7%
COc1ccc(/C=C/C(=O)NC(=S)N2CCSCC2)cc1	48.9	36.6*	-3.3%	-3.5%	-8.9%	-10.1%
CCOC(=O)CNC(=O)c1cc2c(=O)oc3ccccc3c2s1	x	x	x	0.8%	x	x
CC(=O)Nc1cccc(/C(C)=N/NC(=O)c2ccc(Cl)cc2Cl)c1	33.9	14.7	-4.2%	-1.8%	0.6%	6.4%
CCOC(=O)c1cnc2c(C)c(Cl)ccc2c1Nc1ccc(N2CCOCC2)cc1	x	x	x	-10.0%	x	x
CS(=O)(=O)N1CCN(c2ccc([N+](=O)[O-])cc2C(F)(F)F)CC1	44.0	8.9*	7.2%	u	-1.0%	-0.7%
Cc1nc(C(=O)Nc2ccccc2)sc1C(=O)Nc1ccccc1	78.6*	40.1*	-28.7%	-11.9%	-8.2%	-13.0%
CSc1nc(-c2ccccc2)nn1S(=O)(=O)c1ccccc1	35.3	17.5*	-16.5%	-11.8%	4.3%	6.8%
CN1CCN(CC(=O)Nc2nc(-c3c[nH]c4ccccc34)cs2)CC1	62.1*	22.2*	6.1%	-4.1%	9.1%	u
Nc1n[nH]c(N)c1N=Nc1ccccc1	34.3	11.5	10.5%	7.6%	6.8%	0.1%
O=C(NCc1ccco1)c1ccc(C(=O)NCc2ccco2)cc1	x	x	-11.1%	-4.7%	x	x
CC(=NNC(=O)c1cc(C)oc1C)c1ccc(Br)s1	x	x	-10.7%	-0.4%	x	x
COc1ccc(C(C#N)N2N=C(c3ccccc3)CC2c2ccccc2)cc1OC (centres undefined)	44.3*	68.5*	-24.7%	4.3%	-0.7%	u
Cc1ccc(C(=O)N/N=C(\CC(C)C)c2ccccc2)cc1	71.5*	44.1*	3.5%	0.2%	-1.0%	1.3%
CCCCCCCCCCCCCCCC(=O)OCC(COP(=O)(O)OCC[N+](C)(C)C)OC(=O)CCCCCCCCCCCCCCC (centres undefined)	x	x	x	0.9%	x	x
Cc1sc(NC(=O)COc2ccccc2)c(C#N)c1-c1ccccc1	-4.6	22.9*	-1.4%	-10.7%	1.3%	-1.3%
Cc1ccc(CNC(=O)CS(=O)(=O)Cc2nc(-c3ccccc3C)oc2C)cc1	x	x	x	-0.6%	x	x
S=C(N/N=C/c1ccc2ncccc2c1)Nc1cccnc1	66.0	22.8*	3.0%	-2.0%	-0.8%	-19.9%
CCN(CC)S(=O)(=O)c1nnc(NC(=O)COc2ccc(Cl)cc2)s1	x	x	x	0.8%	x	x
CC(C)Oc1ccc(CNC(=O)CCCn2c(=O)c3cccn3c3cccnc32)cc1	x	x	x	6.8%	x	x
SMILES	Shiga toxin inh	Cycloheximide cs	RE007 growth inh	TbPYK inhibitor	LmPK inhibitor	FBPA Giardia inh
Cc1ccc(Cn2cc(S(=O)(=O)c3cccc(Cl)c3)c(=O)c3cc(F)c(N4CCOCC4)cc32)cc1	x	x	x	0.8%	x	x
COc1cccc(-c2noc(C3CCCN(C(=O)c4ccccc4OC)C3)n2)c1 (centres undefined)	47.8*	52.1*	5.0%	0.4%	-0.6%	9.2%
O=C(NCc1ccccc1Cl)C(=O)NCC(c1cccs1)S(=O)(=O)c1ccccc1 (centres undefined)	x	x	x	-3.2%	x	x
Cc1ccc(/C=N/Nc2ccc(F)cc2F)s1	91.0*	37.4*	-2.0%	3.4%	3.3%	-0.5%
O=C(NCCN1CCOCC1)C1(C(F)(F)F)CC(CCCO)CCCO1 (centres undefined)	-4.3	-1.8	x	x	x	5.6%
Cc1ccc(-c2ccc(/C=C/C(=O)c3ccccc3)o2)cc1	27.8	25.7*	x	-4.9%	-14.8%	-3.8%
CN1C2CCC1C(COC(=O)c1ccccc1)C(O)C2 (centres undefined)	5.2	-2.8	9.0%	2.2%	-8.3%	6.4%
CC(=O)Nc1ccc(NC(=O)C(C)Sc2nnc(-c3ccc4c(c3)OCO4)o2)cc1 (centres undefined)	x	x	9.5%	-2.3%	x	x
CCOc1nc(-c2ccccc2)ccc1-c1noc(-c2ccc(C)cc2)n1	x	x	x	6.3%	x	x
O=C(CN1C(=O)NC2(CCc3ccccc32)C1=O)c1ccc2c(c1)OCCO2 (centres undefined)	69.9*	22.6	1.7%	-10.0%	3.0%	6.8%
COc1ccc(-c2nc3nc(C)cc(C)n3n2)cc1	37.0*	16.9*	22.8%	-2.1%	u	0.3%
O=C(Nc1ccc(Cl)cc1)c1ccc(OCC2CCCO2)cc1 (centres undefined)	94.6*	41.8*	6.1%	-3.4%	6.7%	2.9%
COc1ccc(/C=C/C(=O)NC2CCCCCCC2)cc1S(=O)(=O)N1CCOCC1	70.1*	37.2*	13.8%	-0.2%	1.6%	-1.2%
Cc1ccc2c(c1)-c1nc3ccccc3cc1C2=NC1CCCCC1	85.4*	55.2*	1.8%	5.9%	-9.7%	-0.3%
O=C1c2ccc([N+](=O)[O-])cc2NC(c2ccco2)N1/N=C/c1ccco1 (centres undefined)	31.1*	14.7*	-27.5%	-3.7%	2.6%	-23.2%
Cc1cc(CNC(=O)COc2ccccc2F)c2ccccc2n1	86.7*	36.9*	-19.6%	-2.9%	-6.3%	1.7%
COc1ccc(CN2CCN(CCc3ccccc3)C(CCO)C2)cc1Cn1cncn1 (centres undefined)	-20.6	-0.5	16.1%	4.3%	5.3%	3.0%
O=C(NCCN1C(=O)C2C3C=CC(C3)C2C1=O)Nc1cccnc1 (centres undefined)	-10.1	-3.8	5.2%	-0.8%	7.2%	1.2%
CCN(CC)S(=O)(=O)c1cc(NC(=O)c2n[nH]c(=O)c3ccccc23)ccc1C	37.1	21.1*	5.1%	-2.4%	2.8%	-12.5%
CCC1CCCCN1C(=O)CCS(=O)(=O)c1ccccc1 (centres undefined)	76.1*	34.2*	-12.6%	2.4%	-4.1%	x
CNS(=O)(=O)c1cc(-c2nnc(Nc3cc(C)ccc3C)c3ccccc23)ccc1C	x	x	x	-1.0%	x	x
CC(=O)N1[C@H](Cc2ccccc2)C=C[C@]1(C)C(=O)NCCN1CCOCC1	23.3	11.3*	-1.1%	-3.4%	-0.2%	2.4%
Cc1nn2c(-c3ccccc3)nnc2c2ccccc12	40.7	11.3*	u	-4.4%	-17.8%	7.4%
Oc1ccc(/C=N/NC(=S)Nc2cccnc2)cc1O	-30.2	1.3	4.1%	-1.9%	-3.4%	u
COc1ccc(C2(c3ccc(OC)cc3)NC(=O)N(CC(=O)Nc3ccc(OC)c(OC)c3)C2=O)cc1	-7.2	-4.6	-12.6%	5.3%	0.1%	10.6%
Cc1cccc(C(=O)Nc2ccc(NC(=O)CN3CCOCC3)cc2)c1	6.2	-2.0	-7.6%	0.7%	9.0%	4.0%
c1ccc2c(c1)cnc1ccccc12	29.4	24.1*	5.0%	-0.4%	-0.4%	-1.7%
